Source: PubChem (National Center for Advancing Translational Sciences (NCATS))
Giardia killer: kills Giardia lamblia. Giardia lamblia trophozoite viability. AID 540267. activity change, % at 7.66 µM, hits read low. actives 0.15% (n = 340,000); in the data active means activity change below about -80%; inconclusive means between about -30% and that limit;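 further: parasites exposed to compound for two days anaerobically before the ATP read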
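Giardia trophozoites, 100 cells per well, were exposed to compounds for 48 hrs at 37 deg C under anaerobic conditions; viability was then read as ATP content by bioluminescence after 15-30 min at room temperature.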
TRPV1 PAM: human TRPV1 potentiation. Q8NER1. AID 540277. TRPV1-expressing cells, Fluo-8 calcium influx, capsaicin EC20 potentiation. actives 0.02% (n = 320,000). potentiation, % at 8.33 µM; in the data active means potentiation above about 80%; inconclusive means between about 30% and that limit
Target sequence (Q8NER1 whole entry, looked up): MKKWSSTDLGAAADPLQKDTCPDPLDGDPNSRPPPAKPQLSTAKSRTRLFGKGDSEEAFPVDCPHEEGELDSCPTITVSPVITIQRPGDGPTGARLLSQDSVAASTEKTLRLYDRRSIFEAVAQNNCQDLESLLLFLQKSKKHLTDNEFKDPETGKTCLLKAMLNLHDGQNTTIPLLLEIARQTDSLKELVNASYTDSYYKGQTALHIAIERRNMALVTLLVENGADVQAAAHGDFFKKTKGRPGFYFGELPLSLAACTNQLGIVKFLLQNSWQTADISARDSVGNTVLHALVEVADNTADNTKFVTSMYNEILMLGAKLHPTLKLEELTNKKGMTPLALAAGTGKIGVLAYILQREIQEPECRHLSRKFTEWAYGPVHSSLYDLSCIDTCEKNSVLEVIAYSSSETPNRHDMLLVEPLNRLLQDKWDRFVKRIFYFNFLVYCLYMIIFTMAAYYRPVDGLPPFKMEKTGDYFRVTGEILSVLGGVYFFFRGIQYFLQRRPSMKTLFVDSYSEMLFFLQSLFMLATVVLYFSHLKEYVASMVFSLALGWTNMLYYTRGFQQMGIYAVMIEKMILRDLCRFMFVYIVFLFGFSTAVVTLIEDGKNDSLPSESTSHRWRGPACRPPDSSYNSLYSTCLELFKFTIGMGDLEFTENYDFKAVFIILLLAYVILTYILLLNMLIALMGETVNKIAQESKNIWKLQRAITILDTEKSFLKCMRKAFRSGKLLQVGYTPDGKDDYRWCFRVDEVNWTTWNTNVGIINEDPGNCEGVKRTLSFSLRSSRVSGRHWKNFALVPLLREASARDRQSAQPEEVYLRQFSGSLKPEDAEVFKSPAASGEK
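TRPV1-expressing cells were cultured overnight at 35.5C and loaded with Fluo-8 calcium dye for 40 to 90 min at room temperature. After a 10 s baseline, compound was added and calcium influx was read kinetically for 3 min (ex 480/em 520 nm).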
TRPV1 agonist: activates the human vanilloid receptor TRPV1 | Q8NER1 | TRPV1-expressing cells, Fluo-8 calcium influx, agonist mode | activation, % at 8.33 µM | actives 0.19% (n = 320,000) | AID 540275; in the data active means activation above about 80%; inconclusive means between about 30% and that limit
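Cells expressing TRPV1 were dye-loaded with Fluo-8 and read kinetically: 10 s baseline, 3 min after compound (agonist portion), then 2 min after EC20 capsaicin (allosteric enhancer portion). Calcium-bound dye fluorescence at 480/520 nm.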
ELG1 repair inh: inhibitors of ELG1-dependent DNA repair in HEK293T cells; actives 2.3% (n = 330,000); HEK293T ELG1-luciferase reporter, luminescence, 16 h; DNA damage induced by 5-fluorouridine; AID 504467; Potency, µM (titrated, usually from 46.1 µM), hits mostly inhibitors; further: nearly all actives have a fitted effect of over 55% in size
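DMSO vehicle served as the neutral condition. Each well held 2,000 cells given 5-fluorouridine plus compound; after 16 hr at 37 °C/5% CO2, ONE-Glo was added and luciferase measured 30 min later.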
FUS yeast rescue: rescues growth of FUS-expressing yeast | S. cerevisiae FUS-expressing, growth rescue, OD600, 24 h | actives 0.24% (n = 390,000) | AID 1347120 | Potency, µM (top dose mostly 76.6 µM), actives largely listed as activators; further: nearly all actives have a fitted effect of over 55% in size
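Cultures pregrown in 2.5% raffinose medium are shifted to minimal medium containing 2% galactose to express toxic FUS. Compounds are tested at several concentrations. After 24hr at 30C, growth is quantified at 600 nm absorbance.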
Hits are given with their value; 0 = inactive; ? = inconclusive; - = no result shown. A selection: hits, their analogues and other compounds. The true share with any hit is near 2.3%. Unless noted, the call rests on the fitted dose curve; in most records, active means well fitted curve in the direction sought with a large enough effect; inconclusive means small, poorly fitted or top-dose-only effect, or another doubt; inactive means no such curve, though single readings can be large; an effect the other way counts as inactive or inconclusive.

SMILES	Giardia killer	TRPV1 PAM	TRPV1 agonist	ELG1 repair inh	FUS yeast rescue
Oc1c(C(c2ccc(Cl)cc2)N2CCOCC2)sc2nc(-c3ccco3)nn12 (stereo not drawn)	-	-	-	-	0
C=CCN(c1ccccc1)S(=O)(=O)c1cccc(C(=O)NCc2ccncc2)c1	0	0	?	8.2µM	0
Cc1nnc(NCC=Cc2ccccc2)s1	-	-	-	-	0
Cc1ccc2c(=O)cc(C(=O)NCCc3ccc(S(N)(=O)=O)cc3)oc2c1	0	0	0	9.2µM	0
O=C1c2ccccc2C(=O)N1CCCCN(C(=O)c1cc2ccccc2oc1=O)c1ccc(Cl)cc1	0	0	0	23µM	0
O=C1CCc2cc(S(=O)(=O)NC(C(=O)Nc3ccc(F)cc3)c3ccccc3)ccc2N1 (stereo not drawn)	-	-	-	-	0
Cc1ccc(S(=O)(=O)NCc2ccc(C(=O)N3CCN(c4ccccn4)CC3)cc2)cc1	0	0	0	?	0
CCOc1ccc(-n2cc(C(=O)Nc3ccccc3OCC)c3cc(OC)c(OC)cc3c2=O)cc1	-	-	-	-	0
COc1ccc(CCNc2nc(-c3ccc(O)cc3)cs2)cc1OC	?	0	0	23.1µM	?
Cc1ccc(N(C)C(=O)C2CCN(S(=O)(=O)c3cn(C)cn3)CC2)cc1	-	-	-	-	0
CCCCCc1ccc(S(=O)(=O)Nc2cc(C)ccn2)cc1	0	0	0	10µM	0
COc1ccc(NC(=O)CC2C(=O)N(c3cccc(OC)c3)C(=O)N2CCC2=CCCCC2)cc1 (stereo not drawn)	-	-	-	-	0
N#Cc1cc(C(=O)c2cc(Cl)ccc2O)cn(-c2ccccc2)c1=O	0	0	0	0	-
COCC(C)N1C(=O)Cc2c1nc(N)c1c(N)nc(N3CCN(c4ccccc4F)CC3)c(C#N)c21 (stereo not drawn)	0	0	0	21µM	0
CCCCNC(=O)C1CCC(Cn2c(=O)c3sccc3n(CC(=O)Nc3ccccc3)c2=O)CC1 (stereo not drawn)	-	-	-	-	0
COc1cc(CN(C)C(C)C(=O)Nc2ccc([N+](=O)[O-])cc2Cl)ccc1OC(F)F (stereo not drawn)	0	0	0	16µM	0
CCc1nnc(NC(=O)CSc2nnc(-c3ccccc3O)n2CC)s1	0	0	0	0	0
Cc1ccc(NC(=O)Cn2c(=O)n(CCCC(=O)NCc3ccc4c(c3)OCO4)c(=O)c3ccccc32)cc1	-	-	-	-	0
CCS(=O)(=O)Nc1ccc(C2=NN(C(=O)c3ccccc3)C(c3cccs3)C2)cc1 (stereo not drawn)	?	0	0	16µM	0
Cc1ccc(N2CCN(C(=O)C3CCN(S(=O)(=O)c4ccc5c(c4)oc(=O)n5C)CC3)CC2C)cc1 (stereo not drawn)	-	-	-	-	0
CCOC(=O)c1c(NC(=S)N2CCOCC2)sc2c1CCN(C(=O)OCC)C2	0	0	0	23µM	0
O=C(N/N=C/c1cccnc1)c1ccc(CN2c3cccc4cccc(c34)S2(=O)=O)cc1	0	0	0	23µM	?
CC1Nc2ncnc(N3CCN(c4ccccc4)CC3)c2N(Cc2ccc(Cl)cc2)C1=O (stereo not drawn)	0	0	0	?	20µM
O=C(Nc1ccc(CN2CCOCC2)cc1)c1ccc(-c2cc(Cl)ccc2Cl)o1	0	0	0	23µM	0
C=CC[C@@H](CC(=O)N[C@H](CO)Cc1ccccc1)C(=O)N[C@@H](COC(=O)[C@@H](CC=C)CC(=O)OC(C)(C)C)Cc1c[nH]c2ccccc12	0	-	-	0	18µM
SMILES	Giardia killer	TRPV1 PAM	TRPV1 agonist	ELG1 repair inh	FUS yeast rescue
COC(=O)c1ccccc1NC(=O)Cn1c(=O)n(CCCC(=O)NCCc2ccc(OC)c(OC)c2)c(=O)c2ccccc21	-	-	-	-	0
CCNC(=O)/C(C#N)=C/c1c(N2CCN(c3ccc(OC)cc3)CC2)nc2c(C)cccn2c1=O	0	0	0	23.1µM	0
CN(C)c1nc(OCCNC(=O)COc2ccc(Cl)cc2Cl)nc(N(C)C)n1	0	0	0	21µM	0
Cc1cc(C)c(NC(=O)CSc2nc(=O)n(Cc3cccnc3)c3c2CCC3)c(C)c1	-	-	-	-	0
COc1cc(-c2nnc(-c3cccnc3)o2)cc(OC)c1OC	0	0	0	?	0
Cc1cccc(N2CCN(C(=O)C3CCCN(S(=O)(=O)c4cnc[nH]4)C3)CC2C)c1 (stereo not drawn)	0	0	0	23.1µM	0
COc1ccc(C)cc1NC(=O)c1cc2c(=O)n3cccc(C)c3nc2s1	-	-	-	-	0
CCN(Cc1ccc2c(c1)OCO2)C(=O)CSc1ncnc2sccc12	0	0	0	0	0
Cn1c(-c2c(N)n(CCCc3ccccc3)c3nc4ccccc4nc23)nc2ccccc21	0	0	0	?	32µM
Cc1cccc(OCC(=O)Nc2nonc2-c2ccc(Br)cc2)c1C	-	-	-	-	0
COC(=O)c1c(NC(=O)C2(C)Cc3ccccc3C(=O)O2)sc2c1CCCC2 (stereo not drawn)	0	0	0	0	4µM
CCOC(=O)c1nnn(-c2nc(OC)nc(N3CCCCC3)n2)c1-c1ccccc1	-	0	0	18µM	-
Cc1ccc(C(=O)C[n+]2cc(-c3ccc(C)cc3)n3c2CCCCC3)cc1	0	0	0	16µM	-
c1ccc(CCNc2nc(-c3ccccn3)nc3ccccc23)cc1	0	0	?	4.1µM	0
Cc1ccc(Cn2nnc3c(=O)[nH]c(C4CCCN(C(=O)Nc5ccc(F)cc5)C4)nc32)cc1 (stereo not drawn)	0	0	0	16.4µM	0
O=C(Nc1ccc(N2CCOCC2)c(S(=O)(=O)Nc2ccccc2Cl)c1)c1ccc(=O)[nH]n1	0	-	-	-	-
COc1ccc2[nH]c3nc(SCc4nnc(-c5ccccc5)o4)nnc3c2c1	0	0	0	16µM	0
Cc1ccc(NC(=S)NNc2ncc(C(F)(F)F)cc2Cl)c(C)c1	0	0	0	21µM	?
CCN(CC(=O)Nc1ccccc1OC)Cc1csc(CC(=O)Nc2ccc(C)cc2)n1	0	-	-	9.2µM	0
C[C@@H]1CN([C@H](C)CO)C(=O)c2cc(Br)cnc2O[C@@H]1CN(C)C(=O)Nc1ccccc1	-	-	-	-	0
Cc1ccccc1CN1c2ccccc2-c2nc(SCC(=O)c3ccccc3)ncc2S1(=O)=O	-	-	-	-	0
COc1ccc(CCNC(=O)c2ccc(CS(=O)(=O)c3ccc(C)cc3)o2)cc1OC	0	0	0	16µM	0
C[C@H](CO)N1C[C@H](C)[C@@H](CN(C)S(=O)(=O)c2ccccc2)Oc2ccc(NC(=O)Nc3ccccc3)cc2C1=O	0	-	-	21µM	?
COc1ccc(CC(=O)NCCc2csc(-c3cccc(C)c3)n2)cc1	-	-	-	-	0
COc1ccc(NC(=O)c2sc3nc(C)nc(N4CCN(c5ccccn5)CC4)c3c2C)cc1Cl	0	0	0	3.26µM	0
COC(=O)[C@]12C[C@H](CC(=O)N3CCCC3)C(=O)N(Cc3ccc4c(c3)OCO4)C1=C[C@H](C(C)C)O[C@@H]2C1CC1	-	-	-	-	0
O=C(N/N=C/c1cccnc1)c1ccccc1Cl	0	0	?	?	0
Cc1ccc(S(=O)(=O)NCC2CN(S(=O)(=O)c3ccc(C)cc3)c3ccccc3C(=O)N2c2ccc(F)cc2)cc1 (stereo not drawn)	-	-	-	-	18µM
O=C1N[C@@H](Cc2ccccc2)COC(=O)[C@@H](Cc2ccc(F)cc2)C/C=C\C[C@@H]1CC(=O)N(CCO)Cc1ccccc1	0	-	-	?	?
CC1CN(N=Cc2ccc([N+](=O)[O-])o2)C(=N)O1 (stereo not drawn)	?	-	-	-	0
